Test results published in PubChem BioAssay AID1259423 (Fisher Drug Discovery Resource Center, 2018).
Several values for one entry are separate records, joined by “and”; a condition that tells them apart may be missing. Equal values may be shown once. Hit rate of the full screen: of about 270,000 compounds, about 410 (0.15%) were called active. No stated cut-off is given here; in the data, active means activation above about 40%; inactive means the rest, inconclusive results apart. The sample as a whole holds a higher share of actives than the screen did. Some structures have more than one record in an assay (separate samples or runs), and their calls can disagree.

Tested on: Aedes aegypti neuropeptide Y-like receptor 7 (NPYLR7)
Test: agonists of mosquito NPYLR7 receptor, primary screen, cell-based, Aedes aegypti, calcium fluorescence, mosquito biting behavior (AID 1259423);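 further: 0% = vehicle and 100% = reference agonist at the receptor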
Conditions: HEK293T NPYLR7/Galpha15, GCaMP6s calcium fluorescence, at 10 µM, stronger effect = higher value
[1] = measured here: Max-Min RFU normalised activation

Row | SMILES | activation | activation [1]
1 | CCOc1ccc(NC(=O)CSc2nc3c(c(=O)n2CCOC)SC(C)C3)cc1 (stereo unspecified) | 3.32% (inactive) | 0.972%
2 | CC(C)OCCCNC(=O)c1ccc(-c2cccc(C(F)(F)F)c2)s1 | -2.79% (inactive) | 5.92%
3 | Cc1ccccc1-c1noc(CN2CCN(C(=O)c3cc(C4CC4)[nH]n3)CC2)n1 | 0.903% (inactive) | 0.506%
4 | CON(C)C(=O)c1cccc(CN2CCS(=O)(=O)CC2)c1 | 7.7% (inactive) | 4.38%
5 | NC(=O)CN1C(=O)COc2ccccc21 | -19.8% (inactive) | -26.8%
6 | CCOc1nc(-c2ccc(C(F)(F)F)cc2)n(-c2ccc(NCC(O)COCc3ccccc3)cc2)n1 (stereo unspecified) | -2.33% (inactive) | 4.92%
7 | CCc1nc2ccc(C(=O)N(C)Cc3ccco3)cn2c1N(C)CCC(C)C | -5.57% (inactive) | -12.5%
8 | COc1cc(OC)cc(C(NC(=O)Cn2ccccc2=O)c2nccn2C)c1 (stereo unspecified) | 5.09% (inactive) | 2.46%
9 | Cc1c(NC(=O)C(C)(C)c2ccccc2)cccc1C(=O)N1CCOCC1 | 2.93% (inactive) | 1.78%
10 | O=C1CCCCCCCCCOCCCCCO1 | 1.79% (inactive) | 0.962%
11 | Cc1ccc(NC(=O)Cn2cnc3sc4c(c3c2=O)CCC4)c(F)c1 | -14.9% (inactive) | -15.4%
12 | CCc1cccc2sc(N(Cc3ccccn3)C(=O)c3cccc(S(=O)(=O)CC)c3)nc12 | 1.88% (inactive) | -3.52%
13 | COc1ccc(C=C2SC(=S)NC2=O)cc1OC | 1.47% (inactive) | 3.32%
14 | COc1ccc(-n2nnc3c(N4CCN(C(=O)c5ccc(Br)o5)CC4)ncnc32)cc1 | -8.62% (inactive) | -14.8%
15 | CCOC(=O)c1ccc2c(c1)nc(SCc1cccc(C(=O)OC)c1)n2Cc1cccc(F)c1 | -6.01% (inactive) | -4.5%
16 | CC(C)COCC(O)CN(Cc1cccn1C)CC1CCCO1 (stereo unspecified) | 43.6% (active) | 42.4%
17 | CCCCNc1ncnc2sc3c(c12)CCC(C)C3 (stereo unspecified) | 1.78% (inactive) | 2.41%
18 | COc1cccc(/C=C2\Oc3c(ccc4c3CN(Cc3ccncc3)CO4)C2=O)c1 | 66.8% (active) | 55.3%
19 | CC(=O)Oc1ccc(Cn2c(C)c(C(=O)NCc3ccc(C#N)cc3)sc2=O)cc1 | 53.2% (active) | 43.3%
20 | CCOc1ccc(N2CC(NC(=O)Nc3ncccc3C)CC2=O)cc1 (stereo unspecified) | 2.56% (inactive) | -0.89%
21 | O=C(NC1Cc2ccccc2C1)c1ccc(-c2cc(-c3cccc(C(F)(F)F)c3)n[nH]2)cc1 | 25.1% (inactive) | 16.8%

Row | SMILES | activation | activation [1]
22 | COc1cc2c(cc1O)[C@@H](Cc1ccc(O)cc1)[N+](C)(C)CC2 | 5.5% (inactive) | -4.18%
23 | O=C(Nc1nc2c(s1)CCC2)c1cnn(Cc2ccccc2)c1 | -0.747% (inactive) | -2.1%
24 | Cc1c(C(=O)N2CCCCC2CCc2ccc(O)cc2)oc2c(F)cccc12 (stereo unspecified) | -1.59% (inactive) | -5.83%
25 | Cc1c(CN2CCn3cncc3C2)c(=O)n(-c2ccccc2)n1C | 20.8% (inactive) | 15.6%
26 | COc1ccc(C(=O)Nc2cc(C(F)(F)F)ccc2Cl)cc1[N+](=O)[O-] | 1.83% (inactive) | 0.579%
27 | CSc1[s+]sc2c1-c1ccc(C)cc1NC2(C)C | -1.46% (inactive) | 5.63%
28 | Clc1cccc2ccc(CN3CCn4cncc4C3)nc12 | 133% (active) | 113%
29 | Cc1ccc(C2(c3noc(CN(C)Cc4ccc5ccccc5n4)n3)CCCC2)cc1 | 32.2% (inactive) and 4.89% (inactive) | 24.1% and 13.2%
30 | N#CC1C(=N)SC(=N)C(C#N)C1c1cccc(O)c1 (stereo unspecified) | 51% (active) | 53%
31 | O=S(=O)(Cc1ccc(F)cc1)NCc1ccccc1OC(F)F | 1.17% (inactive) | 1.23%
32 | CN(c1ccccc1)c1nnc(C(O)c2cc(F)c(F)c(F)c2)s1 (stereo unspecified) | 0.561% (inactive) | -0.28%
33 | CC(=O)N[C@H]1C[C@@H](c2c(C)nc3sccn23)O[C@@H](C2CCCCC2)C1 | 19.4% (inactive) | 3.2%
34 | OCc1ccc(CN2CCC(Oc3ccc(Cl)cc3)CC2)o1 | 2.49% (inactive) | 0.105%
35 | COCCN(CC(=O)N1CCc2sccc2C1c1ccccc1)C(=O)COCc1ccccc1 (stereo unspecified) | 1.27% (inactive) | 4.39%
36 | CC1CNC(=O)CCN1Cc1ccc2cccc(Cl)c2n1 (stereo unspecified) | 8.75% (inactive) | 6.16%
37 | COc1ccc(C)c2sc(N(CCCN3CCOCC3)C(=O)c3ccc([N+](=O)[O-])cc3)nc12 | -0.485% (inactive) | -6.29%
38 | Brc1ccc(Oc2nc(N3CCCC3)nc(N3CCCC3)n2)cc1 | -2.87% (inactive) | -5.23%
39 | COc1ccc(CCN2CCC(CN(C)C(=O)c3ccoc3)CC2)cc1 | 13.3% (inactive) | 6.16%
40 | Cn1cc(NC(=O)Nc2cccc(N3CCCCCC3)c2)cn1 | 8.13% (inactive) | 3.07%
41 | O=P1(Nc2cc(C(F)(F)F)ccc2Cl)C=C(c2ccccc2)OC(c2ccccc2)=C1 | 52.5% (active) | 88.3%
42 | O=C(NC1C=CS(=O)(=O)C1)c1cccc2ccnn12 (stereo unspecified) | 22.3% (inactive) | 9.91%

Row | SMILES | activation | activation [1]
43 | CC1Cc2c(NC(=O)CSCc3ccccc3)nn(C)c2NC1=O (stereo unspecified) | 3.06% (inactive) | -2.58%
44 | COc1ccc(CN(CC(O)COCC(C)C)CC2CCCO2)cc1OC (stereo unspecified) | 1.65% (inactive) | 13.2%
45 | COCCNC(=S)N(CCC#N)CCN(CCC#N)C(=S)NCCOC | -2.49% (inactive) | -3.45%
46 | CC1CCC(C(C)C)C(OCC(O)CN2CCN(CCO)CC2)C1 (stereo unspecified) | 0.73% (inactive) | 22.3%
47 | CC(=O)c1ccc(C(=O)Nc2sc3c(c2-c2nc4ccccc4s2)CCN(C)C3)cc1 | 12.4% (inactive) | 11.3%
48 | COc1ccc(CC2c3cc(OC)c(OC)cc3CC[N+]2(C)CCC(=O)OCCCCCOC(=O)CC[N+]2(C)CCc3cc(OC)c(OC)cc3C2Cc2ccc(OC)c(OC)c2)cc1OC (stereo unspecified) | 41.9% (inactive) and -3.83% (inactive) and 69.2% (active) | 33.2% and 2.45% and 52.5%
49 | CCOc1ccc(/C=C(\C#N)c2[nH]nc(N)c2C#N)cc1OCC | -1.82% (inactive) | -4%
50 | O=C(CCc1ccco1)N1CCc2onc(-c3ccc(C(F)(F)F)cc3)c2C1 | 3.67% (inactive) | -10.1%
51 | O=C(Nc1ccc(C(F)(F)F)cc1)C1CCCN(c2ccc(-c3ccco3)nn2)C1 (stereo unspecified) | -4.36% (inactive) | -8.71%
52 | O=C(Nc1cccc(Cl)c1)c1cn(CC2CCCO2)cc2c(=O)n(-c3ccccc3)nc1-2 (stereo unspecified) | 6.66% (inactive) | 6.45%
53 | CCCCCCCC(=O)Nc1c(-c2ccc(Cl)cc2)nc2cc(C)ccn12 | -5.12% (inactive) | 1.14%
54 | O=C(NCCCNC(=O)[C@H]1CCCN1C(=O)COc1ccc(Cl)cc1)c1ccc(F)cc1 | -0.263% (inactive) | 6.73%
55 | COc1cc2c(cc1OC)C(c1ccccc1)N(C(=O)c1cc3c(s1)-c1ccccc1OC3)CC2 (stereo unspecified) | -0.991% (inactive) | 6.66%
56 | Cc1c(F)cccc1C(=O)N1CCOC(c2ccccc2)C1 (stereo unspecified) | 0.877% (inactive) | -1.3%
57 | CCN1CCN(CC(O)COc2ccc(CN3CCc4ccccc4C3)cc2OC)CC1 (stereo unspecified) | 3.88% (inactive) | 3.04%
58 | Fc1ccc(-c2cnc(NCCc3ccccn3)cn2)cc1Cl | -2.76% (inactive) | -5.38%
59 | COc1ccc(C(=O)C=Cc2ccc(F)c(F)c2)cc1F | 2.38% (inactive) | -4.33%
60 | CCN(CC)c1ccc2cc(-c3nnc(Nc4ccccc4F)s3)c(=O)oc2c1 | -10.4% (inactive) | -12.8%
61 | CCc1cc(=O)[nH]c(-n2nc(C)cc2NC(=O)C2c3ccccc3Oc3ccccc32)n1 | 10.2% (inactive) | 5.92%
62 | CCCCCCC(=O)Nc1c(-c2ccc(OC)c(OC)c2)nc2cc(C)ccn12 | -2.82% (inactive) | 4.02%
63 | O=S(=O)(Nc1ccccc1OC(F)F)c1ccccc1F | -1.67% (inactive) | -2.18%

Row | SMILES | activation | activation [1]
64 | COc1ccc2cc(C3CN(C(=O)c4ccc[nH]4)CCO3)ccc2c1 (stereo unspecified) | -5.79% (inactive) | -7.4%
65 | O=C(c1ccco1)N(Cc1cccc(Cl)c1)CC1CC(c2ccccc2F)=NO1 (stereo unspecified) | -2.38% (inactive) | 16.5%
66 | COc1ccc(NC(=O)C(C)SCc2cccc(C(F)(F)F)c2)cc1 (stereo unspecified) | -0.635% (inactive) | -2.01%
67 | CCOC(=O)C(C)Sc1ccc(NC(=O)C(C)C)nn1 (stereo unspecified) | 0.376% (inactive) | -0.597%
68 | COc1ccc(CC(=O)N(Cc2nc3cc(Cl)ccc3o2)C2CCCC2)cc1OC | 4.51% (inactive) | -5.03%
69 | CCCn1nccc1C(=O)Nc1cc2c(C)cc(=O)oc2cc1C | -4.21% (inactive) | -5.15%
70 | CC1CN(C(=O)NCC(C)N(C)c2ccccc2)CC(C)O1 (stereo unspecified) | 4.84% (inactive) | 1.94%
71 | Cc1nn(C)cc1N1C(=O)c2cccc3c([N+](=O)[O-])ccc(c23)C1=O | -4.56% (inactive) | -14.9%
72 | CCN(CC)c1onc(-c2ccc(F)cc2)c1CN(CCOC)C(=O)Cc1ccccc1 | 15% (inactive) | 16.6%
73 | Cc1ccc(F)c(-n2nnnc2CSCC(=O)NC(C)(C)C)c1 | 1.4% (inactive) | 3.68%
74 | Cc1csc(=O)n1CCC(=O)OC(C)C(N)=O (stereo unspecified) | 1.77% (inactive) | 0.428%
75 | COc1cc(/C=C2/C(=O)N(c3ccc(Cl)c(Cl)c3)N=C2C)cc(Br)c1O | -1.16% (inactive) | 5.59%
76 | Cc1cccc(C(=O)O/N=C\c2ccc(Br)cc2)c1 | 0.973% (inactive) | 3.02%
77 | COc1ccc(C(=O)C=Cc2cc(Br)c(O)c(OC)c2)cc1F | 172% (active) | 160%
78 | O=C(O)c1[nH]ncc1CN1CCc2onc(-c3ccc(C(F)(F)F)cc3)c2C1 | 78.5% (active) | 41.2%
79 | COc1ccc(NCc2cccc(F)c2)cc1N1CCOC1=O | 11.9% (inactive) and 1.76% (inactive) | 10.7% and -0.214%
80 | COc1ccc(Cl)c2sc(N(CCN(C)C)C(=O)c3cc(C)n(C)n3)nc12 | 1.87% (inactive) | 0.849%
81 | c1csc(-c2nc(CSc3nnc(-c4cccs4)n3C3CC3)co2)c1 | -0.388% (inactive) | 7.96%
82 | O=C(O)c1[nH]ncc1CN1CCCC(c2[nH]ncc2Cc2ccccc2)C1 (stereo unspecified) | 2.78% (inactive) | 3.74%
83 | O=C(NC1COC2(CCCCC2)C1)c1ccco1 (stereo unspecified) | -4.17% (inactive) | -7.46%
